Results from PubChem BioAssay AID602296 (Broad Institute, 2012).
Out of some 2,000 compounds screened, about 190 (9.5%) were called active. About 14% were inconclusive and are not listed.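 How the source made its calls: active means fitted activation curve crossing 40% at a concentration no higher than the sample's top valid tested dose; inconclusive means flat fitted curve at 30% to 70% activation, or poor curve fit; inactive means signal decrease, flat curve within 30%, or the rest.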 A selection follows.

Test: HSF-1 reporter activators over prolonged exposure, confirmation, cell-based, mouse, luciferase, cherry-pick, dose (AID 602296);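 further: test compounds applied by themselves with no MG132 co-treatment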
Details: NIH3T3-HGL HSF-1 response element luciferase, 48 h; series mostly up to 26 µM; activation: at the top concentration

activation, inactive:
COc1cc(-c2nc(-c3ccc4c(c3)-c3ccccc3S4(=O)=O)c(-c3ccccc3)[nH]2)cc(OC)c1O -40.3%, CCC(=O)Nc1c(S(=O)(=O)c2ccccc2)c2nc3ccccc3nc2n1C(C)c1ccccc1 (stereo not given) -20.5%, CCOc1cc(/C=C2/C(=O)ON=C2C)ccc1OCc1ccc(F)cc1 44.8%, O=C(CSc1ncn[nH]1)c1cccc([N+](=O)[O-])c1 -0.937%, COc1cc(-c2nnc3sc(Cc4ccc(Cl)cc4)nn23)cc(OC)c1OC -27.6%, O=C(CN(C(=O)c1csnn1)c1ccc(F)c(Cl)c1)NCc1ccc(F)cc1 -5.21%, CC(C)(C)Cc1nc2ccccc2n1CCc1ccccc1 -18.4%, COC(=O)c1ccc(CSc2nc3ccccc3c(=O)n2CC(C)C)o1 11%, CC(c1ccc(F)cc1)n1c(Cn2ncc3ccccc3c2=O)n[nH]c1=S (stereo not given) 12.2%, OC(CNCc1ccco1)Cn1c2ccc(Br)cc2c2cc(Br)ccc21 (stereo not given) 3.97%, COc1ccccc1N1CCN(C(=O)c2ccc3c(=O)n(Cc4ccco4)c(=S)[nH]c3c2)CC1 4.32%, CCCCNC(=S)N(Cc1ccco1)Cc1cc2cc3c(cc2[nH]c1=O)OCCO3 -47%, O=C1N/C(=C\c2ccc(O)cc2)C(O)=C1C=NCc1ccccc1 -52%, Cc1cccc(C(C#N)c2ccc(Cl)nn2)c1 (stereo not given) 5.31%, COc1ccc2[nH]c(C)c(CCNc3ccc(C(F)(F)F)cc3[N+](=O)[O-])c2c1 -55.4%, O=S(=O)(c1ccccc1)c1ncc(C(F)(F)F)cc1Cl -104%, O=C(CCCn1c(=S)[nH]c2ccc(Br)cc2c1=O)NCC1CCCO1 (stereo not given) 2.17%, COc1ccc(C(=O)N(C)CC(O)c2ccccc2)cc1OC1CCN(C(C)=O)CC1 (stereo not given) -5.01%, O=C1c2ccccc2-c2onc3ccc(N4CCCC4)c1c23 26.1%, COC(=O)Cc1ccc(NC(=O)c2ccc(C)c(C)c2)cc1 -71.3%, CCOC(=O)c1c(S(=O)(=O)NCC2CCN(CCc3cccs3)CC2)c(C)n(C)c1C 5.71%, Cc1nn(C)c(Oc2ccccc2)c1CCNS(=O)(=O)c1ccc(Cl)cc1 -52.3%, CN1C(=O)C2(c3ccccc31)N(C)CC(c1ccccn1)C21SC(=S)N(Cc2ccco2)C1=O (stereo not given) -66.3%, COC(=O)C1=C(C)NC(=S)NC1c1ccc(-c2cccc(Cl)c2)o1 (stereo not given) -17.3%, Cc1ccc(C(c2c(C)nn(-c3ccccc3)c2N)c2c(C)nn(-c3ccccc3)c2N)cc1 -5.45%, COc1cc(CNC2CCCC2)cc(OC)c1 2.54%, CCn1c(SCC(=O)N2CCOCC2)nc2oc3c(Cl)cc(Cl)cc3c(=O)c2c1=O 7.32%, CC(=O)c1ccc(NC(=O)CCCN2C(=O)/C(=C/C(C)=C/c3ccccc3)SC2=S)cc1 -9.9%, Cc1noc(C)c1COC(=O)c1ccccc1Oc1ccccc1 -13.4%, CCc1nnc(NC(=O)C(NC(=O)c2ccccc2Cl)C(C)C)s1 (stereo not given) -4.42%, COC(=O)c1sccc1NC(=O)Nc1cccc(F)c1 -0.711%, Cc1cc(SCC(=O)N/N=C/c2ccc(O)c(O)c2)c(C)cc1Br -70.1%, Cn1c(SCc2cccc(C(F)(F)F)c2)nnc1-c1ccco1 6.26%, Clc1ccc(CSc2nnc(-c3sccc3-n3cccc3)o2)cc1 -42.5%, Fc1ccc(Sc2ccccc2CNC2=NCCN2)cc1 -23.8%, O=S(=O)(c1ccc(Cl)c(NC(=S)N/N=C/c2ccc(O)cc2)c1)N1CCOCC1 -6.39%, O=c1c(Cl)cc(Cl)nn1-c1ccccc1 -99.9%, CCc1cc2c(SCC#N)ncnc2s1 11.3%, CCOC(=O)CC(NC(=O)C1c2ccccc2Oc2ccccc21)c1ccccc1Cl (stereo not given) -4.99%, COc1cccc(-c2c(C#N)c(N)nc3c2c(C)nn3-c2ccccc2)c1O -40.7%, O=C(COC(=O)/C=C/c1cccc([N+](=O)[O-])c1)NCc1ccco1 -2.07%, CN(C)c1ccc(C(CNC(=O)c2ccccc2)c2c[nH]c3ccccc23)cc1 (stereo not given) -28.5%, CCOC(=O)CC1C(=O)NCCN1S(=O)(=O)c1cc(Cl)c(Cl)cc1Cl (stereo not given) 9.36%, O=C(CCC1CCCC1)N=C1SC2CS(=O)(=O)CC2N1c1ccccc1F (stereo not given) 0.463%, S=c1nc(SCc2ccccc2)[nH]c2ccccc12 2.98%, O=C(Nc1ccc(OCC(F)(F)C(F)F)c(C(F)(F)F)c1)c1ccccc1O -78.6%, CC(C)N(Cc1ccccc1)C(=O)COC(=O)/C=C/c1cnc2ccccc2n1 10.3%, CCN(CCCNC(=O)CCCN1C(=O)COc2ccc(C)cc21)c1cccc(C)c1 -34.6%, Cc1ccc(C)c(NC(=O)CS(=O)(=O)c2cn(C)c3ccccc23)c1 -5.97%, Cc1ccc(NC2OC(CO)C(O)C2O)cc1[N+](=O)[O-] (stereo not given) 5.31%, COc1cccc(/C=N/Nc2ccc([N+](=O)[O-])cn2)c1O -99.1%, CCCC(=O)O/N=C(\c1ccccc1)c1ccncc1 -17.2%, COc1ccc(C)cc1NC(=O)CSc1nnc(COc2ccc(Cl)cc2)n1Cc1ccco1 -95.2%, Cc1nc2ccccc2n1CC(O)COCC1CC=CCC1 (stereo not given) -34.1%, Cc1cccc(-[n+]2c(C)cc(C)c3c(=O)[nH]c(=O)[nH]c32)c1 2.83%, O=C1CSC(=S)N1/N=C/c1cccc(C(F)(F)F)c1 19%, CN(C)CCCCNCCCNC(=O)/C=N\O 12.4%, CN(c1cccc(NC(=O)CN(c2cccc(Cl)c2)S(=O)(=O)c2ccc(Cl)cc2)c1)S(C)(=O)=O -55.2%, CC1CN(C(=O)CS(=O)(=O)Cc2ccccc2)CC(C)O1 (stereo not given) 5.95%, Cc1ccc(C(=O)/C=C/c2cc(Br)cc(Br)c2O)o1 2.94%, Cc1c(-n2cc(C(=O)c3ccccc3O)cc(C#N)c2=O)c(=O)n(-c2ccccc2)n1C 11.6%, O=C(/C=C/c1ccc(Cl)cc1Cl)N(Cc1ccccc1)C1CCS(=O)(=O)C1 (stereo not given) -14.7%, OCC1(Cc2cccc(C(F)(F)F)c2)CCN(Cc2cc3ccccc3o2)CC1 -20.1%, Cc1ccc(S(=O)(=O)c2c(N)n(-c3ccccc3)c3nc4ccccc4nc23)cc1 8.69%, CN(CC(=O)Nc1ccccc1Cl)CC(=O)Nc1c(F)cccc1F -16%
